Screens (PubChem BioAssay)
The entries come from a sample that favours hits as a whole.
CHX counter = Cycloheximide Counterscreen for Small Molecule Inhibitors of Shiga Toxin. cell reporter, cycloheximide protein synthesis inhibition counterscreen. max response, %. 300,000 tested, 12% active; in the data active = max response mostly above about 13%, no sharp cut-off; inactive = mostly below about 14%; also: read at 38.3 µM for the half of the compounds with a filed dose
AmpC detergent = qHTS Inhibitors of AmpC Beta-Lactamase (assay with detergent); 370,000 tested, 0.041% active; Potency, µM (top dose mostly 114 µM), actives largely listed as inhibitors; AID 485294, 2010; P00811; AmpC hydrolysis of nitrocefin, absorbance 480 nm, 0.01% Triton; also: nearly all actives have a fitted effect of over 25% in size
Target sequence (P00811 whole entry, looked up): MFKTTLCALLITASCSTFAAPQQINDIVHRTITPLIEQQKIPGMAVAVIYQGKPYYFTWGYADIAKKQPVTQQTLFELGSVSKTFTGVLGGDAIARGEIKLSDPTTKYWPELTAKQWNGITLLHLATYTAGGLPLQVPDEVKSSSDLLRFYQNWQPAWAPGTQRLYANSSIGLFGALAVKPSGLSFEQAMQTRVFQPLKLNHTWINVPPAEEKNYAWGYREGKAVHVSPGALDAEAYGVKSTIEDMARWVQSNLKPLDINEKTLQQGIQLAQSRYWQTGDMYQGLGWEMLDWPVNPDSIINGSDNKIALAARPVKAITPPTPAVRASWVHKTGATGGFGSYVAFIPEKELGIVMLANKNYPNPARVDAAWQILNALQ
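20 mM phosphate pH 7.0 + 0.01% (detergent screen) or 0.0001% Triton X-100; 5.3 nM AmpC reagent; cpd preinc 15 min RT; nitrocefin (800 uM stock) to start; A480 q20 s × 4 min; Activity was normalised to no-enzyme and no-compound control wells.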
Shiga inhibitor = A qHTS for Small Molecule Inhibitors of Shiga Toxin | Vero cells, Shiga toxin protein synthesis inhibition reporter | inhibition, % at 38.7 µM | 290,000 tested, 9.2% active | AID 2315, 2010; in the data active = inhibition mostly above about 28%, no sharp cut-off; inactive = mostly below about 43%
AmpC inh no detg = qHTS Inhibitors of AmpC Beta-Lactamase (assay without detergent) | AmpC nitrocefin hydrolysis, absorbance 480 nm, 0.0001% Triton | Potency, µM (top dose mostly 57.1 µM), most hits filed as inhibitors | 330,000 tested, 0.52% active | AID 485341, 2010; also: nearly all actives have a fitted effect of over 20% in size
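20 mM phosphate pH 7.0 + 0.01% (detergent screen) or 0.0001% Triton X-100; 5.3 nM AmpC reagent; cpd preinc 15 min RT; nitrocefin (800 uM stock) to start; A480 q20 s × 4 min; Activity was normalised to no-enzyme and no-compound control wells.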
NS1 function inh = qHTS Assay for Inhibitors of Influenza NS1 Protein Function | 270,000 tested, 0.4% active | Potency, µM (doses to about 46.1 µM) | AID 2326, 2010; calls by dose curve; also: actives are rising curves; nearly all actives have a fitted effect of over 50% in size
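Read-out: OD600 growth recovery of NS1-expressing budding yeast. Cells grown overnight at 30C in -URA glucose medium, washed, resuspended and diluted 1:100 in 2% galactose assay medium, pH 6.0. Same strain lacking NS1 served as positive control.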
Large screens that a line does not name were inactive; ! = a repeat was not active. Unless noted, calls follow the shape of the dose curve; as a rule, active = well fitted curve in the direction sought with a large enough effect; inconclusive = small, poorly fitted or top-dose-only effect, or another doubt; inactive = no such curve, though single readings can be large; an effect the other way counts as inactive or inconclusive.

Cc1ccc(/C=C(\C#N)C(=O)Nc2c(C)cccc2C)s1	none
Cc1ccc(-c2cc(C(=O)N3CCCCCC3)no2)cc1	CHX counter 48, Shiga inhibitor 102
COc1ccc(-c2cc(=O)c3cc(C)ccc3[nH]2)cc1	CHX counter 35, Shiga inhibitor 53
COc1cccc(NC(=O)Cc2nnc(SCCOc3ccccc3)n2C)c1	none
CN1CCN(C(=O)/C=C/c2ccc([N+](=O)[O-])o2)CC1	CHX counter 19, Shiga inhibitor 29
Cc1ccc(NC(=O)n2ccc(-c3ccc(-n4ccnc4)cc3)n2)cc1	CHX counter 40.0, Shiga inhibitor 85.0 (no result: NS1 function inh)
O=C(NNc1ccccn1)c1ccccc1CC[N+](=O)[O-]	CHX counter 14 (no result: NS1 function inh)
O=C(C1CC1)N1N=C(c2ccc(F)cc2)CC1(O)C(F)(F)F (stereo unspecified)	none (no result: Shiga inhibitor)
COc1cc(C2Nc3ccccc3C(=O)N2c2ccccc2)c(Br)cc1OCC(=O)O (stereo unspecified)	Shiga inhibitor 24
Cc1ccccc1NC(=O)/C(C#N)=C/c1ccc[nH]1	CHX counter 29.5
CC[C@H](C)[C@H](NC(=O)[C@H](CO)NC(=O)[C@H](CC(N)=O)NC(=O)[C@H](CC(C)C)NC(=O)[C@H](Cc1ccc(O)cc1)NC(=O)[C@H](CCCCN)NC(=O)[C@H](CCCCN)NC(=O)[C@@H](NC(=O)[C@H](C)NC(=O)[C@H](CCSC)NC(=O)[C@H](CCC(N)=O)NC(=O)[C@H](CCCCN)NC(=O)[C@H](CCCNC(=N)N)NC(=O)[C@H](CC(C)C)NC(=O)[C@H](CCCNC(=N)N)NC(=O)[C@@H](NC(=O)[C@H](Cc1ccc(O)cc1)NC(=O)[C@H](CC(N)=O)NC(=O)[C@H](CC(=O)O)NC(=O)[C@@H](NC(=O)[C@H](Cc1ccccc1)NC(=O)[C@@H](NC(=O)[C@H](C)NC(=O)[C@H](CC(=O)O)NC(=O)[C@H](CO)NC(=O)[C@@H](N)Cc1cnc[nH]1)C(C)C)[C@@H](C)O)[C@@H](C)O)C(C)C)C(=O)N[C@@H](CC(C)C)C(=O)N[C@@H](CC(N)=O)C(N)=O	none (no result: AmpC detergent, AmpC inh no detg, NS1 function inh)
O=C(Nc1ccc(Cl)cc1)C(c1ccccc1)N(CCO)CCO (stereo unspecified)	none
O=C(O)c1cc(-c2ccccc2)on1	none
S=C(Nc1cccc(Cl)c1)Nc1cccc2cnccc12	CHX counter 47.0, Shiga inhibitor 56.3
Cc1ccc(C)c(NC(=S)Nc2cccc3cnccc23)c1	none
COC(=O)c1ccc(/C=N/Nc2nc3ccccc3[nH]2)cc1	CHX counter 46.6, Shiga inhibitor 151.2
CCCC(=O)OCC(=O)Nc1ccc2c(c1)OCO2	CHX counter 15
O=C(c1cc(-c2ccc(O)cc2)on1)N1CCCC1	CHX counter 37, Shiga inhibitor 97
C/C(=N\NC(=O)COc1ccc(C(C)(C)C)cc1)c1ccc(-n2ccnc2)cc1	CHX counter 31.3
O=[N+]([O-])c1ccc(-c2cnc3ccccc3n2)cc1	CHX counter 26, Shiga inhibitor 32
CC(=O)Nc1ccc(/C=N/Nc2nc3ccccc3[nH]2)cc1	CHX counter 49.9, Shiga inhibitor 61.5
CCN(CC)S(=O)(=O)c1ccc(/C=C/C(=O)OCC(=O)NCc2cccs2)cc1	none (no result: CHX counter, Shiga inhibitor, NS1 function inh)
CC(C)Oc1ccc(CNC(=O)C2CCCCN2S(=O)(=O)c2ccc(F)cc2)cc1 (stereo unspecified)	none (no result: CHX counter, Shiga inhibitor, AmpC inh no detg, NS1 function inh)
C/C(=N\NC(=O)c1ccccc1)c1ccc(-n2ccnc2)cc1	CHX counter 37.1, Shiga inhibitor 60.3
COc1ccccc1-n1c(=O)oc2ccc(Cl)cc2c1=O	CHX counter 59.4, Shiga inhibitor 85.5
NC(=S)Nc1cccc2cnccc12	none
O=[N+]([O-])c1cc(-c2cnc3ccccc3n2)ccc1Oc1ccc(F)cc1	CHX counter 53, Shiga inhibitor 81
O=C(c1ccccc1)N1N=C(c2ccccc2)CC1(O)C(F)(F)F (stereo unspecified)	none
CCCC1CCC(=NNC(=O)OC(C)(C)C)CC1 (stereo unspecified)	CHX counter 31
CCOc1ccc(-c2cnc3ccccc3n2)cc1	CHX counter 40, Shiga inhibitor 96
CN1C(=O)c2ccccc2Sc2ccc(NC(=O)c3ccc(C#N)cc3)cc21	none (no result: CHX counter, Shiga inhibitor, AmpC inh no detg, NS1 function inh)
N#C/C(=C\c1ccc[nH]1)C(=O)N1CCCCC1	none
Cc1ccccc1NC(=O)/C(C#N)=C/c1ccsc1	CHX counter 25.3, Shiga inhibitor 36.8
N#C/C(=C\c1ccc[nH]1)C(=O)Nc1ccccc1[N+](=O)[O-]	CHX counter 22.5, Shiga inhibitor 66.6
O=C(O)CN1C(=O)/C(=C\c2cc(Br)ccc2OCc2ccc(Cl)cc2)SC1=S	none
COc1ccc(/C=C2\SC(=S)N(CC(=O)Nc3nnc(C)s3)C2=O)cc1	none
Clc1nc2ccccc2cc1/C=N/Nc1nc2ccccc2[nH]1	CHX counter 40.8
CC(C)(C)c1ccc(OCCN2CCCC2)cc1	AmpC detergent inconclusive
O=C(NC1CC1)c1sc2cc(Cl)ccc2c1Cl	none (no result: CHX counter, Shiga inhibitor, NS1 function inh)
O=C(COC(=O)c1ccc([N+](=O)[O-])s1)Nc1ccccc1	none
Cc1ccc(NC(=O)c2c(Cl)n(C)c3ccccc23)cc1	CHX counter 30
CCCCNC(=S)Nc1cccc2cnccc12	none
O=C(O)C(=O)/C(=C\c1cccc2ccccc12)c1ccc2ccccc2n1	AmpC detergent inconclusive
CCC(C)NC(=S)Nc1ccc(C(=O)OC)cc1 (stereo unspecified)	CHX counter 26, Shiga inhibitor 56
COc1cccc(OCCSc2nnc3sc4ccccc4n23)c1	CHX counter 39.9, Shiga inhibitor 21.0
O=C(c1cc(-c2ccc(O)cc2)on1)N1CCN(c2ccc(F)cc2)CC1	none
C[N+](C)(C)c1nc(N)nc2c1ncn2[C@H]1O[C@@H](CO)[C@@H](O)[C@H]1O	none (no result: CHX counter, AmpC detergent, Shiga inhibitor, AmpC inh no detg)
Cc1cc(NC(=O)C2CC(c3ccccc3Cl)=NO2)no1 (stereo unspecified)	none
O=C1C(Cl)=C(N2CCCCCC2)C(=O)N1c1ccccc1	CHX counter 25
O=C1NC(Cc2ccccc2)c2nc3ccccc3c(=O)n2-c2cc(Cl)ccc21 (stereo unspecified)	none (no result: CHX counter, Shiga inhibitor, NS1 function inh)
Cc1cccc(NC(=O)C2CCN(S(=O)(=O)c3ccc4[nH]c5c(c4c3)CCCCC5)CC2)c1	none (no result: CHX counter, Shiga inhibitor, AmpC inh no detg, NS1 function inh)
O=C(Nc1ccccc1Cl)C(Cl)C(=O)c1ccccc1 (stereo unspecified)	CHX counter 47.7, Shiga inhibitor 101.6 (no result: NS1 function inh)
COc1cc2[nH]c(-c3ccc(C)cc3)cc(=O)c2cc1OC	CHX counter 29, Shiga inhibitor active!
COc1ccc(Nc2nc3c(c(=O)n(C)c(=O)n3C)n2CCO)cc1	none
